Screening data (PubChem)
aSyn 5UTR act – Activators via SNCA 5'UTR binding, MLPCN; alpha-synuclein 5'UTR reporter, activators screen; activity score, % (tested at 7.5 µM), hits read low; 7.1% of 300,000 active; in the data active means activity score below about -60%
* hit, by the source's call. These entries were drawn from the full list.

SMILES | aSyn 5UTR act
CCc1ccc(NC(=O)c2cnc3scc(C)n3c2=O)cc1 | -246.7*
CCOc1ccc(C(=O)NC(=S)Nc2cccc(S(=O)(=O)NC3=NCCC3)c2)cc1 | 110.8
Cc1cc2nc3ccc(=[N+](C)C)cc-3sc2cc1N | 91.2
c1ccc(-c2nc3c(ccc4ccccc43)[nH]2)nc1 | -157.0*
O=C(NC1CCCCC1)c1ccc(-c2cccc([N+](=O)[O-])c2)o1 | -126.9*
Cc1cc(-c2csc(NC(=O)c3cccc(S(=O)(=O)N(C)C)c3)n2)c(C)n1-c1ccccc1 | -83.2*
c1csc(-c2nc(N3CCCCC3)no2)c1 | -137.4*
Cc1ccc(OCC(=O)Nc2cccc(C)n2)c(C)c1 | -136.9*
COC(=O)c1ccc2nc(NC(=O)C3CC3)sc2c1 | -145.8*
O=C(Nc1nccs1)c1ncc(Cl)c(Cl)c1Cl | -75.7*
Cc1ccc(C)c(OCC(=O)Nc2cccc(C(=O)O)c2)c1C | -110.2*
Cc1cccc(NC(=O)c2ccc(C(=O)c3ccccc3)cc2)n1 | -102.4*
Cc1ccccc1-c1nnc(-c2ccccc2)o1 | -137.9*
c1ccc(Nc2ncnc3c2oc2ccccc23)cc1 | -139.1*
C/C(=N\NC(=O)c1ccc2c(c1)OCCO2)c1ccccc1 | 72.9
Cc1ccc(N=Nc2c(N)nn(-c3ccccc3)c2N)cc1 | -182.9*
C/C(CC(=O)NC1CCCCC1)=N\NC(=O)c1ccccn1 | -132.3*
O=C(N/N=C/C(Br)=C/c1ccccc1)c1ccccc1[N+](=O)[O-] | -75.9*
CCOC(=O)c1cnc2cc(-c3ccc(C(C)(C)C)cc3)nn2c1N | -231.6*
COc1ccccc1C(=O)Nc1nnc(C)s1 | -211.3*
CC1CCN(c2ccc(C(=O)NCCc3ccccc3)cn2)CC1 | -105.2*
COc1ccc2oc(C(=O)OCC(=O)/C(C#N)=C(\C)N)c(C)c2c1 | -81.3*
c1ccc(CNc2nc3ccccc3[nH]2)cc1 | -78.5*
Cc1ccc(NC(=O)C(=O)NCC2CCCO2)cc1C (stereo not given) | -95.6*
Cc1cc(NC(=O)Nc2ccc(Cl)cc2)no1 | -109.6*
SMILES | aSyn 5UTR act
COC(=O)c1ccc(C(=O)OC)c(NC(=O)Nc2ccc3c(c2)OCO3)c1 | -123.6*
O=C(Nc1ccc2ccccc2n1)C1CCCCC1 | -144.5*
Cc1ccc(Nc2nc(C)c(CCC(C)C)c(=O)[nH]2)cc1 | -94.4*
O=C(NCCc1cccs1)c1ccc(Cl)c(Cl)c1 | -208.8*
CCCCC12CN3CCN(CC(C3)/C1=N\NC(=O)c1ccccc1N)C2 | -70.6*
COCCCC1CCN(C(=O)c2cc(COc3cc(C)ccc3C)on2)CC1 | -179.5*
Cc1ccc(NC(=O)CCc2c(C)nn(-c3ccc(N4CCCCC4)nn3)c2C)cc1 | -107.1*
S=C(NCCc1ccc(Cl)cc1)NC1CCCCC1 | -111.3*
COC(=O)c1cc(-c2ccc(OC)cc2)n[nH]1 | -103.2*
CN1N=C(C(=O)Nc2ccc3c(c2)CCC3)CCC1=O | -140.4*
Cc1cccc(NC(=O)Nc2cc(C)on2)c1 | -72.8*
Nc1ccc(Nc2nc(-c3cc4ccccc4oc3=O)cs2)cc1 | -199.9*
Cc1ccc(/C=C/C(=O)c2c(C)nc3ccccn23)cc1 | -89.7*
Cc1ccc(NC(=O)NCC2CC2(Cl)Cl)cc1 (stereo not given) | -164.7*
N/C(=N\C(=S)Nc1ccccc1)c1ccccc1 | -170.0*
CCOC(=O)Cc1csc(NC(=O)/C=C\c2ccccc2)n1 | -73.8*
Cc1ccc2nc3ccc(N4CCN(C)CC4)nn3c(=O)c2c1 | -136.9*
COc1cccc(NC(=O)c2cnn(-c3ccccc3)c2C)c1 | -91.2*
Cn1nccc1C(=O)OCC(=O)Nc1nc(-c2ccccc2)cs1 | -126.1*
Cc1ccc(N2C(=O)c3ccccc3C2O)nc1 (stereo not given) | 72.7
O=C(Nc1ccc2oc(-c3ccccc3)nc2c1)c1cccnc1 | -160.7*
CCOc1ccc(C2Sc3ccccc3NC3=C2C(=O)OC3)cc1 (stereo not given) | -78.1*
N/C(=N\OC(=O)c1cc(Cl)ccc1Cl)c1cccnc1 | -130.7*
Cc1ccc(/C=C2/CCc3c([nH]c4ccccc34)C2=O)cc1 | -180.1*
CCOC(=O)C/C(C)=N/NC(=O)c1cccs1 | -131.3*
SMILES | aSyn 5UTR act
O=C(Nc1ccc(N2CCOCC2)c([N+](=O)[O-])c1)c1ccco1 | -73.0*
c1ccc2c(CCNc3ncnc4nc[nH]c34)c[nH]c2c1 | -72.7*
COc1c(O)cc2c(c1O)C(=O)CC(c1ccccc1)O2 (stereo not given) | -102.3*
O=C(NC1CCCCC1)c1cc(-c2cccs2)on1 | -160.9*
COc1ccccc1/C=N/NC(=Nc1ccc(C)cc1)c1nc2ccccc2s1 | -99.1*
Cc1ccsc1C1NC(=O)c2c(sc3c2CCCC3)N1 (stereo not given) | -218.0*
Cc1cc(C)n2nc(C(=O)Nc3ccc4c(c3)CCC4)nc2n1 | -101.5*
c1cc2c(cc1-c1csc(NNC3=NCCCCC3)n1)OCCO2 | -70.0*
CCOc1ccccc1C(=O)Nc1c[nH]c(=O)[nH]c1=O | 61.6
